Data on 21 compounds can be found in PubChem BioAssay (NCI).

Experiment [1] can be described thus: NCI Yeast Anticancer Drug Screen. Data for the rad50 strain (AID 155).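 Also: 0% = growth of vehicle-only cultures of the same strain.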 Conditions: S. cerevisiae rad50 strain growth inhibition; at 50.0 µM; active compounds read high. Summed up:
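A DNA repair-deficient yeast mutant serves as the test organism; compound-induced growth inhibition is calculated against vehicle-treated cells.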

Experiment [2] is described as follows: NCI Yeast Anticancer Drug Screen. Data for the mec2-1 strain (AID 157). Particulars: S. cerevisiae mec2-1 strain, at 50.0 µM, active compounds read high. Summed up: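 mec2-1 yeast strain, carrying an alteration in DNA damage repair or cell cycle control, was exposed to compounds; growth inhibition was measured relative to vehicle-treated controls.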
A short description of experiment [3]: NCI Yeast Anticancer Drug Screen. Data for the sgs1 mgt1 strain (AID 161).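 Also: 0% = growth of cultures given vehicle only.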 Conditions: S. cerevisiae sgs1 mgt1 strain, at 50.0 µM, active compounds read high. The procedure, abridged: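 This yeast growth screen uses a strain with defined DNA-repair lesions; compound-treated growth is compared with vehicle-treated growth.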
Experiment [4] in a line: NCI Yeast Anticancer Drug Screen. Data for the cln2 rad14 strain (AID 165).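 Also: 0% = growth equal to vehicle treated cultures.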 Particulars: S. cerevisiae cln2 rad14 strain, at 50.0 µM, active compounds read high. Summed up: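 Yeast carrying cln2 and rad14 alterations (cell cycle control and DNA damage repair) were exposed to compounds. Growth inhibition was measured against vehicle-treated controls.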
The nature of experiment [5]: NCI Yeast Anticancer Drug Screen. Data for the bub3 strain (AID 167). Conditions: S. cerevisiae bub3 mutant strain, at 50.0 µM, active compounds read high. The procedure, abridged:
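Inhibition values come from growth of compound-treated mutant yeast normalised to vehicle-treated controls.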

Experiment [6] is described as follows: NCI Yeast Anticancer Drug Screen. Data for the mlh1 rad18 strain (AID 175). Conditions: S. cerevisiae mlh1 rad18 strain growth inhibition; at 50.0 µM; active compounds read high. The procedure, abridged: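 Growth inhibition of the yeast strain was measured after compound exposure and expressed relative to vehicle-treated controls. The strain carries defined defects in DNA damage repair.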

The panel holds about 79,000 compounds, 15% with a hit somewhere; the sample as a whole holds those more often. A number with no mark means an inactive call. Activity calls are given as the source filed them. Rule as the data show it: active = growth inhibition above about 70%; inactive = the rest.

Turning to `CC(=O)OCCOc1ccccc1Cl`, the growth inhibition was 2.75% in experiment [1]; -5.8% in experiment [2]; 3.25% in experiment [3]; -16.9% in experiment [4]; -23.1% in experiment [5]; -13.1% in experiment [6].

On to `Cc1ccc(S(=O)(=O)NNC(=O)Nc2cccc(C(F)(F)F)c2)cc1`, for which the growth inhibition was 24.4% in experiment [1]; -18% in experiment [2]; 18.1% in experiment [3]; -2.15% in experiment [4]; -0.3% in experiment [5]; 54.7% in experiment [6].

Regarding `c1ccc(N2CCN(c3ccccn3)CC2)nc1`, the growth inhibition in experiment [1] is -2.65%; in experiment [2], -13.6%; in experiment [3] it was 2.5%; in experiment [4], -21.5%; in experiment [5] it was -13.7%; in experiment [6], -5.1%.

As for `CCN(CC)C(=O)Cc1c(C(=O)N(CC)CC)c(=O)nc2sccn12`, the growth inhibition in experiment [1] was -27.2%; in experiment [2], -15.8%; in experiment [3], -30.8%; in experiment [4] it was -23.3%; in experiment [5] it was -25%; in experiment [6], -43.6%.

Consider `NC(=O)C(CCN1CCCCC1)c1ccccc1` (stereo unspecified), for which the growth inhibition in experiment [1] was 27.2%; in experiment [2], -7.35%; in experiment [3], 7.75%; in experiment [4] it was 9.5%; in experiment [5] it was 5.45%; in experiment [6] it was 24.8%.

Consider `CN1C=CC(=Cc2ccccc2)C=C1`, for which the growth inhibition in experiment [1] is 3.3%; in experiment [2] it was 5.85%; in experiment [3], -6.45%; in experiment [4], -25%; in experiment [5], -10.8%; in experiment [6] it was 1.4%.

On to `O=C(Nn1c(-c2ccccc2)nc2ccccc2c1=O)c1cccc([N+](=O)[O-])c1`, for which the growth inhibition in experiment [1] was -27.8%; in experiment [2], -33.9%; in experiment [3] it was -14.2%; in experiment [4] it was 5.5%; in experiment [5], 23.8%; in experiment [6], 3.85%.

With `CC(=O)C(C)CCOC1(C)OCCC1C` (stereo unspecified), the growth inhibition was -7.4% in experiment [1]; 5.25% in experiment [2]; -13.1% in experiment [3]; -22.2% in experiment [4]; -36.4% in experiment [5]; 7% in experiment [6].

In the case of `NCCOCC(N)C(=O)O` (stereo unspecified), the growth inhibition in experiment [1] was -9.3%; in experiment [2] it was -14.4%; in experiment [3], -52.4%; in experiment [4], -27.1%; in experiment [5], -51%; in experiment [6], 8.4%.

As for `CN(C)c1ccc(N=Cc2ccc3c(c2)OCO3)cc1`, the growth inhibition is -6.65% in experiment [1]; 6.3% in experiment [2]; -15.3% in experiment [3]; -18.1% in experiment [4]; -6.1% in experiment [5]; -0.05% in experiment [6].

Take `Cc1cccc(C2=N/C(=C\c3c(O)ccc4ccccc34)C2=O)c1`: the growth inhibition was 6.55% in experiment [1]; 7.1% in experiment [2]; 0.9% in experiment [3]; 6.55% in experiment [4]; 10.9% in experiment [5]; -6.65% in experiment [6].

Turning to `CCOc1ccnc2c(OC)c(C)c3nc4ccccc4nc3c12`, the growth inhibition in experiment [1] is 7.6%; in experiment [2] it was -13.2%; in experiment [3] it was -4.65%; in experiment [4], 13.6%; in experiment [5] it was -7.3%; in experiment [6], 91% (active).

As to `O=C(/C=C\c1cccc2ccccc12)c1cccc2ccccc12`, the growth inhibition in experiment [1] was 35.5%; in experiment [2], 12.8%; in experiment [3] it was 0.55%; in experiment [4] it was -4.75%; in experiment [5], 23.1%; in experiment [6], 34.4%.

`Cc1ccc(/S(Cc2ccccc2)=N\S(=O)(=O)c2ccc(C)cc2)cc1` (stereo unspecified): the growth inhibition was -40.2% in experiment [1]; -36% in experiment [2]; -60.9% in experiment [3]; -13.3% in experiment [4]; -27.8% in experiment [5]; -33.1% in experiment [6].

For the compound `C=CCC(O)c1ccc2c(c1)OCO2` (stereo unspecified), the growth inhibition was -1% in experiment [1]; 13.3% in experiment [2]; -9.8% in experiment [3]; -40% in experiment [4]; -4.25% in experiment [5]; 10.1% in experiment [6].

Consider `CCOC(=O)CC(C#N)C(C)C(=O)OCC` (stereo unspecified), for which the growth inhibition in experiment [1] was 2.3%; in experiment [2], 1.3%; in experiment [3] it was 0.4%; in experiment [4], 6.5%; in experiment [5] it was 0.9%; in experiment [6] it was -0.35%.

On to `CCOC(=O)c1ccc(NC(=O)CCCCCCCCC(=O)Nc2ccc(C(=O)OCC)cc2)cc1`, for which the growth inhibition is 7.5% in experiment [1]; -5.6% in experiment [2]; -0.85% in experiment [3]; -8.45% in experiment [4]; -2.1% in experiment [5]; -6.95% in experiment [6].

Take `CCCc1nc2c([nH]1)c(=O)n(C)c(=O)n2C`: the growth inhibition in experiment [1] was 22.6%; in experiment [2], -14.3%; in experiment [3] it was 3.5%; in experiment [4], 9.85%; in experiment [5], -21.1%; in experiment [6], 22.6%.

For `O=C(Nc1ccsc1)c1ccccc1`, the growth inhibition was -10.8% in experiment [1]; -8.7% in experiment [2]; -19.3% in experiment [3]; -58.2% in experiment [4]; -27.4% in experiment [5]; -3.25% in experiment [6].

On to `N=c1c2ccccc2c2ccccc2n1O`, for which the growth inhibition in experiment [1] was 2.15%; in experiment [2], -5.05%; in experiment [3] it was -19.1%; in experiment [4], -11.4%; in experiment [5], -5.75%; in experiment [6], -19.4%.

In the case of `CCOC(OCC)C(=O)NC(C)c1ccc(O)c(OC)c1` (stereo unspecified), the growth inhibition in experiment [1] is -20.8%; in experiment [2], 7.95%; in experiment [3], 0.2%; in experiment [4], -12.2%; in experiment [5], -7.4%; in experiment [6], 3.2%.
